A word on the inhibition: it is the change of the read-out against control, counted positive when it falls.

This test addresses Sentrin-specific protease 1 (Homo sapiens) (UniProt Q9P0U3). Nature of the test: human SENP1 catalytic domain inhibitors, confirmation, biochemical, kinetic FRET, single concentration (AID 651690).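 Note: 0% = DMSO with enzyme and 100% = no enzyme substrate only.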 The note with it: recombinant SENP1, CyPet-SUMO1-YPet FRET kinetic cleavage; at 10 µM; stronger effect = higher value.

The other results are listed elsewhere or left out. Unmarked numbers belong to inactive results. Cut-off read from the data, not from the text of the source: active = inhibition mostly above about 32% (no sharp cut-off); inactive = mostly below about 29%.

Sequence of Sentrin-specific protease 1 (Homo sapiens) (Q9P0U3 419-644 limits assumed): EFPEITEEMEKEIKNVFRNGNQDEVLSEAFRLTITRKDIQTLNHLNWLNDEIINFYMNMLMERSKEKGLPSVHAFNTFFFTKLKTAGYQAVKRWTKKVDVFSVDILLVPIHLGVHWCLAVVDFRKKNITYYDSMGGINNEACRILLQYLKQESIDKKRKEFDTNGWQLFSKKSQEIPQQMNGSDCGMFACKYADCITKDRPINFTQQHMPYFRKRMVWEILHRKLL

With `COc1ccccc1N=Nc1c(O)[nH]c(=S)[nH]c1=O`, the inhibition was 31.3%.
